In all, about 370,000 compounds went through this assay and about 4,100 (1.1%) were called active. The sample holds actives, similar compounds and a random draw of the others, so the mix is not that of the screen. A number with no mark means an inactive call.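 Rule for the calls: active = inhibition above the mean over all tested compounds plus 3 SD (cut at about 3.6% in these data); inactive = the rest.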
Assay: relief of DAX-1 repression of SF-1 activity – cell-based, luminescence, SF-1 (NR5A1), full-length DAX-1, primary screen (AID 652010);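 note: 0% = DAX-1 cells with DMSO and 100% = cells lacking DAX-1 with DMSO; higher inhibition means more luminescence from relief of DAX-1 repression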
Details: HEK293T StAR-luciferase reporter, SF-1/DAX-1 repression relief; at 6.8 µM; hits give high values

| SMILES | inhibition |
| --- | --- |
| COC(=O)Cc1nnn2c1[C@H](C)[C@H](c1ccccc1Br)OCC2 | -0.78% |
| CCOC(=O)N1CCN(C(=O)C[C@H]2C[C@@]3(C(=O)OC)C(=C[C@H](C(C)(C)C)O[C@@H]3C)N(Cc3ccc(Cl)cc3Cl)C2=O)CC1 | -1.88% |
| Cc1cc(=O)n(C)c(=O)n1CCCNc1ccccc1 | 0.36% |
| COc1cc(OC)c(C(=O)NNC(=O)c2ccccc2-n2cccc2)cc1OC | 0.07% |
| C/C(=N\OC(=O)c1ccccc1)c1c(C)nc2cc(C)ccn12 | -0.48% |
| CC(C)(C)c1csc(NC2=NS(=O)(=O)c3ccccc32)n1 | 5.84% (active) |
| COc1cccc(CNC(=O)[C@H]2CCCN2C(=O)[C@H]2CCCN2C(=O)c2cc(F)cc(F)c2)c1 | 0.51% |
| O=c1c2ccccc2nc2n1C(CSc1ccc(Cl)cc1)CN2 (stereo unspecified) | 0.41% |
| COc1ccc(NC(=O)CSCc2ccc([N+](=O)[O-])cc2)cc1OC | 0.2% |
| COCCCNC(=O)C[C@H]1C[C@@]2(C(=O)OC)C(=C[C@H](C(C)(C)C)O[C@@H]2C)N(Cc2ccc(Cl)cc2Cl)C1=O | -0.02% |
| CN(CCNC(=O)c1cc2c(-c3ccccc3F)nn(C)c2s1)C1CCCCC1 | 0.74% |
| COc1ccccc1CCC(=O)OCC(=O)N1CCN(S(=O)(=O)c2ccc(C)cc2C)CC1 | 4.53% (active) |
| COc1ccc(OCc2cc(C(=O)NCC3(C)COC3)no2)c(Cl)c1 | -0.13% |
| NNc1cccc(C=Cc2ccccc2)cc1=O | 4.11% (active) |
| O=C(c1cc(C2CCCCN2S(=O)(=O)c2ccccc2)on1)N1CCOCC1 (stereo unspecified) | -1.39% |
| Cc1cc(OCc2cc(C(=O)NCc3cc(C(C)C)no3)no2)cc(C)c1Cl | 7.8% (active) |
| COc1ccc(C(=O)NC2CC(C)(C)Cc3c2cnn3-c2ccccc2)c(OC)c1 (stereo unspecified) | -3.2% |
| Cc1cc(=O)[nH]c(SCC(=O)Nc2ccc(Cl)cc2C)n1 | 0.86% |
| COc1ccc(N2CCN(CCNS(=O)(=O)c3ccc([N+](=O)[O-])cc3)CC2)cc1 | -1.45% |

| SMILES | inhibition |
| --- | --- |
| NC(=O)c1ccsc1NC(=O)COC(=O)Cc1n[nH]c(=O)c2ccccc12 | 1.46% |
| COc1ccccc1CCNC(=O)C1CCN(c2nc(C)cc(C)n2)CC1 | -0.06% |
| Clc1ccc(Cc2nnc(-c3cccs3)o2)cc1 | -0.54% |
| O=C(NCCCCCCCCCNC(=O)C(F)(F)F)C(F)(F)F | 0.58% |
| CCOC(=O)[C@]12CCCC3=C1N(CCC3)C(=O)[C@@H](CC(=O)N1CCSCC1)C2 | 0.52% |
| CCOC(=O)c1csc(NC(=O)C2CCCN(S(=O)(=O)c3ccc(Cl)s3)C2)n1 (stereo unspecified) | -2.18% |
| Cc1ccc(-n2c(COc3ccccc3)nnc2SCC(=O)Nc2ccc3c(c2)OCCO3)cc1 | -2.9% |
| O=C(OC12CCCN(C1)/C(=C/c1cccnc1)C2)C1CCCC1 (stereo unspecified) | -1.73% |
| CCOc1ccc(NC(=O)N(CCC(C)C)C(C)c2ccco2)cc1 (stereo unspecified) | -0.03% |
| CCOC(=O)C1(Cc2ccccc2)CCN(Cc2cn(C(C)=O)c3ccccc23)CC1 | -0.4% |
| CN(C(=O)c1cc2c(=O)n3ccccc3nc2s1)C1CCCCC1 | 8.94% (active) |
| COc1cccc(NC(=O)C/C(C)=N/NC(=O)C2CCCCC2)c1 | -0.19% |
| CC(C)CSc1nnc(-c2cccnc2)n1Cc1ccccc1 | -1.22% |
| O=S(=O)(Nc1ccc2nc(N3CCOCC3)sc2c1)c1ccccc1 | 4.19% (active) |
| O=S1(=O)c2ccc(N3CCN(Cc4ccccc4F)CC3)cc2Oc2ccccc2CN1Cc1cn(Cc2ccc(Cl)cc2)nn1 | -0.86% |
| O=C(CSc1nc2c(c(=O)[nH]1)CCCC2)N1CCCCC1 | -0.21% |
| O=C(NCCc1ccc(F)cc1)c1ccc2nccnc2c1 | 7.15% (active) |
| COC(=O)c1ccc(CN2C(=O)[C@]3(OCCC=C[C@H]3C)c3c(Br)cccc32)cc1 | 1.3% |
| COc1cccc(C(NC(C)=O)c2nc(-c3cnc4ccccc4c3)cs2)c1 (stereo unspecified) | -0.06% |

| SMILES | inhibition |
| --- | --- |
| O=C(NNC(=S)NC1CCCCC1)c1ccccc1Cl | 2.28% |
| Cc1ccsc1C(=O)NC1CCCCC1C (stereo unspecified) | -0.66% |
| COc1ccc(NC(=O)c2ccc(OC)cc2)cc1 | 4.59% (active) |
| C=CCN1C(=O)[C@H](CC(=O)NCCCN2CCCC2=O)[C@@]2(C(=O)OCC)CCCC=C12 | 0.2% |
| CCOc1ccc(-c2nnc(-c3ccco3)o2)cc1 | 6.66% (active) |
| COC(=O)c1cccc(Cn2ccc3ccc(-c4ccc5ccn(C(=O)C6CCCCC6)c5c4)cc32)c1 | 0.41% |
| N#CCC[C@H]1CC[C@]2(CCCN(Cc3ccc(Cl)cc3)C2)O1 | 0.06% |
| O=C(CSc1nnc(-c2cccc(Cl)c2)n1Cc1ccco1)Nc1ccc(OCc2ccccc2)cc1 | -2.28% |
| COc1cccc(NC(=O)COc2cccnc2[N+](=O)[O-])c1 | 1.83% |
| O=C(CSc1nnc(-c2ccco2)o1)NCC(=O)c1ccccc1 | 1.51% |
| COc1ccc(N2C(=O)CN=C2Nc2cccc(C)c2C)cc1OC | -0.59% |
| Cc1ccc(-c2nnc(SCC(=O)Nc3ccc(Oc4ccccc4)cc3)n2Cc2ccco2)cc1 | -2.13% |
| C[C@@H]1ON(C)[C@H]2C[C@H]3c4cc(N5CCOCC5)ccc4CCN3C[C@@H]12 | 0.27% |
| CCc1nnc(NC(=O)c2ccco2)s1 | 4% (active) |
| O=C1NC(Nc2nc3ccccc3s2)(C(F)(F)F)C(=O)N1C1CCCCC1 (stereo unspecified) | -1.98% |
| Cn1c(-c2ccccc2)c[n+]2c1CCCCC2 | 0.1% |
| COc1ccc(N2CCN(CCNS(=O)(=O)c3ccc(C(C)(C)C)cc3)CC2)cc1 | -0.04% |
| CSc1ncnc2c1ncn2CCCNCc1cccs1 | 0.19% |

— PubChem BioAssay AID652010 (The Scripps Research Institute Molecular Screening Center, 2013)
